SMILES strings stand for the structures. Active and inactive are the calls of the source.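 How the source made its calls: active means NF-kB reporter IC50 at most 10 µM, IL-8 IC50 within fivefold of it with bacterial filtrate but not with TNF-alpha; inactive means the rest.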

The target of the assay is Interleukin-8 (Homo sapiens) (UniProt P10145). Put plainly: inhibitors of NFkB activation in CF airway cells, SAR follow-up, KKLEB cells, panel, IL8 HTRF, NFkB-GFP (AID 651592).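 Further: immortalized cystic fibrosis airway epithelial KKLEB cells with an NF-kB GFP reporter.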 The note with it: PAF/TNFa-induced NFkB-GFP / IL8 HTRF, mean of runs. In general terms: In TR-FRET formats the signal depends on donor and acceptor labels being close together.
Sequence of Interleukin-8 (Homo sapiens) (P10145 whole entry, looked up): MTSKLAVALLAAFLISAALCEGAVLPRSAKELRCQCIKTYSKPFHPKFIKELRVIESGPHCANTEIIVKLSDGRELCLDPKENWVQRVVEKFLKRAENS
In the case of `O=C(Nc1ccc(N2CCN(C(=O)c3ccccc3F)CC2)cc1)c1cccc(Br)c1`, the call was active.

On to `O=C(Nc1ccc(N2CCN(C(=O)c3ccc(F)cc3)CC2)cc1)c1cncc(Br)c1`, for which the outcome was inactive.

In the case of `O=C(Nc1ccc(N2CCN(C(=O)c3ccccc3)CC2)cc1)c1cccc(Br)c1`, the outcome was active.

As for `O=C(Nc1ccc(N2CCN(C(=O)c3ccc(F)cc3)CC2)cc1)c1ccncc1`, the compound was called active.

Take `O=C(Nc1ccc(N2CCN(C(=O)c3ccccc3Cl)CC2)cc1)c1cc(Br)cc(Br)c1`: the outcome was active.

As to `O=C(Nc1ccc(N2CCN(C(=O)c3ccc(F)cc3)CC2)cc1)c1cccc(Br)c1`, the compound was called active.

Regarding `O=C(Nc1ccc(N2CCN(C(=O)c3ccccc3Cl)CC2)cc1)c1ccccc1`, the result was inactive.

`CCOc1ccc(NCc2cc3c(C(C)(C)C)nn(-c4ccc(Cl)cc4)c3[nH]c2=O)cc1`: the compound was called active.

For `CCOc1ccc(NCc2cc3c(C(C)(C)C)nn(-c4ccccc4)c3[nH]c2=O)cc1`, the outcome was active.

As for `Cc1ccc(CNCc2cc3c(C(C)(C)C)nn(-c4ccccc4)c3[nH]c2=O)cc1`, the call was active.

Take `O=C(Nc1ccc(N2CCN(C(=O)c3ccc(F)cc3)CC2)cc1)c1cc(Br)cc(Br)c1`: the compound was classed as active.

With `O=C(Nc1ccc(N2CCN(C(=O)c3ccccc3F)CC2)cc1)c1ccccn1`, the result was active.

As to `O=C(Nc1ccc(N2CCN(C(=O)c3ccccc3Cl)CC2)cc1)c1cccc(Br)c1`, the compound was called active.

For `O=C(Nc1ccc(N2CCN(C(=O)c3ccccc3Cl)CC2)cc1)c1cncc(Br)c1`, the compound was classed as inactive.

Regarding `O=C(Nc1ccc(N2CCN(C(=O)c3ccccc3)CC2)cc1)c1cncc(Br)c1`, the compound was classed as inactive.

Regarding `O=C(Nc1ccc(N2CCN(C(=O)c3ccccc3)CC2)cc1)c1cccnc1`, the result was active.

As to `O=C(Nc1ccc(N2CCN(C(=O)c3ccccc3F)CC2)cc1)c1cccnc1`, the compound was classed as active.

Turning to `O=C(Nc1ccc(N2CCN(C(=O)c3ccccc3Cl)CC2)cc1)c1ccncc1`, the outcome was active.

Consider `O=C(Nc1ccc(N2CCN(C(=O)c3ccccc3F)CC2)cc1)c1ccccc1`, for which the outcome was active.

Take `O=C(Nc1ccc(N2CCN(C(=O)c3ccccc3F)CC2)cc1)c1cc(Br)cc(Br)c1`: the result was active.

With `O=C(Nc1ccc(N2CCN(C(=O)c3ccccc3)CC2)cc1)c1ccncc1`, the call was active.

`Cc1ccc(NCc2cc3c(C(C)(C)C)nn(-c4ccccc4)c3[nH]c2=O)cc1`: the call was active.

For the compound `O=C(Nc1ccc(N2CCN(C(=O)c3ccc(F)cc3)CC2)cc1)c1cccnc1`, the compound was called active.

As to `O=C(Nc1ccc(N2CCN(C(=O)c3ccccc3)CC2)cc1)c1ccccc1`, the compound was classed as active.

In the case of `O=C(Nc1ccc(N2CCN(C(=O)c3ccc(F)cc3)CC2)cc1)c1ccccc1`, the call was active.

As for `O=C(Nc1ccc(N2CCN(C(=O)c3ccccc3Cl)CC2)cc1)c1ccccn1`, the call was active.

Turning to `CCOc1ccc(NCc2cc3c(-c4ccc(F)cc4)nn(-c4ccccc4)c3[nH]c2=O)cc1`, the outcome was inactive.

For the compound `CCOc1ccc(NCc2cc3c(C)nn(-c4ccccc4)c3[nH]c2=O)cc1`, the result was inactive.

Turning to `O=C(Nc1ccc(N2CCN(C(=O)c3ccccc3)CC2)cc1)c1cc(Br)cc(Br)c1`, the result was active.

`O=C(Nc1ccc(N2CCN(C(=O)c3ccccc3)CC2)cc1)c1ccccn1`: the result was active.

As for `O=C(Nc1ccc(N2CCN(C(=O)c3ccccc3F)CC2)cc1)c1ccncc1`, the compound was called active.

As for `O=C(Nc1ccc(N2CCN(C(=O)c3ccc(F)cc3)CC2)cc1)c1ccccn1`, the result was active.

Regarding `CCOc1ccc(NCc2cc3c(-c4ccc(OC)c(OC)c4)nn(-c4ccccc4)c3[nH]c2=O)cc1`, the compound was called active.

For the compound `O=C(Nc1ccc(N2CCN(C(=O)c3ccccc3Cl)CC2)cc1)c1cccnc1`, the call was active.

The values above are taken from PubChem BioAssay AID651592 (Sanford-Burnham Center for Chemical Genomics, 2012).
